Measurements from the supplement of paper PMC9694430.

What was measured:
Test in all cases: thermal shift delta Tm vs DMSO control; higher = stronger stabilization (binding)
Conditions in all cases: 12.5 µM; protein concentration 2 µM
[1] = test system: LOC_OS01G01410-cb001
Summary of the method: (§1)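 Thermal shift values come from differential scanning fluorimetry on purified rice kinase domains made in E. coli, with melting temperatures obtained from Boltzmann fits. Samples of 19.5 μl held 2 μM kinase, 100 mM potassium phosphate pH 7.5, 150 mM NaCl, 10% glycerol, 5 × SYPRO Orange and compound in DMSO, and were heated from 25°C to 95°C at 0.05°C/s. Each shift is a triplicate mean relative to the DMSO-only protein sample.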

[2] = test system: LOC_OS01G02750-cb003
Summary of the method: as §1

[3] = test system: LOC_OS01G10900-cb004
Summary of the method: as §1

[4] = test system: LOC_OS01G13800-cb001
Summary of the method: as §1

[5] = test system: LOC_OS01G14860-cb001
Summary of the method: as §1

[6] = test system: LOC_OS01G21960-cb002
Summary of the method: as §1

[7] = test system: LOC_OS01G39600-cb002
Summary of the method: as §1

[8] = test system: LOC_OS01G48390-cb002
Summary of the method: as §1

[9] = test system: LOC_OS01G51400-cb002
Summary of the method: as §1

[10] = test system: T1, LOC_OS01G52050-cb004
T1 sequence (whole entry): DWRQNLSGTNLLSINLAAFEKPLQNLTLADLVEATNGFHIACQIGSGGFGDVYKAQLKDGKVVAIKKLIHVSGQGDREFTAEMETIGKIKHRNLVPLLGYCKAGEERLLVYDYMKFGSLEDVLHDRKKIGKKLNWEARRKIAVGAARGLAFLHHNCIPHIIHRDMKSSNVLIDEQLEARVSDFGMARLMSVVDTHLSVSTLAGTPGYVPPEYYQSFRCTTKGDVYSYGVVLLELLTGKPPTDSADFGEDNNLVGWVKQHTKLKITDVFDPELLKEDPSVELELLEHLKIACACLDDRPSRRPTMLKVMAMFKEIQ
Summary of the method: as §1

[11] = test system: LOC_OS01G57100-cb003
Summary of the method: as §1

[12] = test system: LOC_OS01G60330-cb001
Summary of the method: as §1

[13] = test system: LOC_OS01G60700-cb002
Summary of the method: as §1

[14] = test system: LOC_OS01G63280-cb003
Summary of the method: as §1

[15] = test system: LOC_OS01G67340-cb003
Summary of the method: as §1

[16] = test system: LOC_OS01G70970-cb002
Summary of the method: as §1

[17] = test system: LOC_OS02G07810-cb001
Summary of the method: as §1

[18] = test system: LOC_OS02G08530-cb003
Summary of the method: as §1

[19] = test system: LOC_OS02G14120-cb001
Summary of the method: as §1

[20] = test system: LOC_OS02G17970-cb001
Summary of the method: as §1
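Note: purified Escherichia coli-expressed rice kinase domain construct.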

Structure (SMILES) | thermal shift delta Tm [1] [°C] | thermal shift delta Tm [2] [°C] | thermal shift delta Tm [3] [°C] | thermal shift delta Tm [4] [°C] | thermal shift delta Tm [5] [°C] | thermal shift delta Tm [6] [°C] | thermal shift delta Tm [7] [°C] | thermal shift delta Tm [8] [°C] | thermal shift delta Tm [9] [°C] | thermal shift delta Tm [10] [°C] | thermal shift delta Tm [11] [°C] | thermal shift delta Tm [12] [°C] | thermal shift delta Tm [13] [°C] | thermal shift delta Tm [14] [°C] | thermal shift delta Tm [15] [°C] | thermal shift delta Tm [16] [°C] | thermal shift delta Tm [17] [°C] | thermal shift delta Tm [18] [°C] | thermal shift delta Tm [19] [°C] | thermal shift delta Tm [20] [°C]
Clc1ccc(Nc2nnc(Cc3ccncc3)c3ccccc23)cc1 [Vatalanib (PTK787) 2HCl] | 0.99 | 0.12 | -0.92 | 0.36 | 0.31 | 0.21 | 0.01 | 0.44 | -0.2 | 0.04 | 1.4 | 1.02 | 5.09 | 2.03 | -0.72 | 0.27 | 0.26 | 0.34 | -0.4 | 0.47
O=c1sn(-c2cccc3ccccc23)c(=O)n1Cc1ccccc1 [Tideglusib] | 0.61 | -1.04 | -0.23 | 0.16 | 0.15 | 0.39 | 1.37 | 0.44 | 0.24 | 0.37 | 1.25 | 0.51 | 1.08 | 0.25 | 0.24 | -0.22 | 0.81 | 0.5 | -0.01 | 1.3
C[C@H](NC(=O)c1c(N)nn2cccnc12)c1cc2cccc(C#Cc3cnn(C)c3)c2c(=O)n1-c1ccccc1 | -0.14 | 1.49 | -0.2 | 0 | 0.51 | 0.17 | 0.28 | 0.19 | 0.28 | 2.08 | 1.25 | 0.23 | -0.49 | 0 | 0.21 | 0.36 | -0.71 | 0.78 | 0.56 | 0.54
CCc1cnn2c(NCc3ccc[n+]([O-])c3)cc(N3CCCC[C@H]3CCO)nc12 | 0.61 | 2.64 | 0.06 | 0.02 | 3.51 | 0.49 | -0.18 | 0.7 | 0.2 | 0.32 | 1.62 | 1.64 | 0.78 | 0.34 | -0.24 | 0.27 | 1.17 | 0.89 | 0.57 | 0.96
CNc1nc(-c2ccc3c(N)n[nH]c3c2)cc(N2C[C@@H](C(=O)NC3CCCCC3)CC[C@H]2C)n1 | -0.44 | 0.32 | 0.09 | 0.25 | 0.55 | 1.02 | -5.84 | 0.39 | 0.44 | 0.02 | 2.04 | 0.28 | 2.12 | 0.81 | -0.04 | 0.71 | 1.63 | 1.27 | 0.75 | 1.01
Cc1ccccc1CN1C2=NCCN2C(=O)C2=C1CCN(Cc1ccccc1)C2 [TIC10 Analogue] | 0.06 | 2.43 | 0.31 | -0.07 | 0.07 | 0.85 | -3.24 | 0.44 | 0.5 | -0.27 | 1.53 | 0.24 | 1.04 | 0.12 | -0.3 | 0.36 | 0.85 | 1.02 | -0.11 | 0.86
Cc1cc(Nc2cc(CN3CCOCC3)c3nc(C)c(Cc4ccc(Cl)cc4F)n3n2)n[nH]1 | 2.97 | 3.19 | 1.89 | -0.62 | 7.26 | 2.02 | 2.41 | 5.72 | -0.5 | 1.05 | 0.41 | 3.94 | -0.8 | 0.12 | 1.73 | 1.25 | 0.19 | 0.8 | 8.86 | -0.03
C[C@H](NC(=O)/C(C#N)=C/c1cccc(Br)n1)c1ccccc1 | -1.2 | -2.27 | -0.05 | -0.79 | -1.13 | -0.08 | -1.71 | 0.12 | -1 | -1.36 | 2.09 | 0.03 | -0.53 | -4.67 | -1.18 | -1.46 | 0.51 | 0.47 | -1.36 | -2.09
O=C(c1ccc(F)c(F)c1Nc1ccc(I)cc1F)N1CC(O)([C@@H]2CCCCN2)C1 [Cobimetinib (GDC-0973, RG7420)] | 0.62 | 1.67 | 0.3 | 0.01 | 0.39 | 0.36 | -0.03 | 0.12 | 0.29 | 0.44 | 2.49 | 0.82 | 1.16 | 0.52 | 0.36 | 0.54 | 0.48 | 1.02 | 1.18 | 0.97
CCn1c(C(=O)N(C2CC2)C2CC2)cc2c3c(ncn3C)c(Nc3cc(C)n(C)n3)nc21 | 0.37 | 1.05 | -0.06 | 0.41 | 0.41 | 1.12 | -0.02 | 0.34 | 0.23 | 0.97 | 1.18 | 1.11 | 1.61 | 0.73 | 0.2 | 0.33 | 0.6 | 1.47 | 4.36 | 1.3
CC1(C)CNc2cc(NC(=O)c3cccnc3NCc3ccncc3)ccc21 [Motesanib Diphosphate (AMG-706)] | 1.13 | 0.81 | 0.63 | 0.38 | 0.51 | 0.76 | -0.19 | 0.41 | -0.07 | -0.22 | 1.3 | 1.28 | 1.09 | 8.62 | -0.45 | 0.75 | 0.59 | 0.61 | -0.17 | 0.6
CN(C)Cc1cccc(N/C(=C2\C(=O)Nc3cc(C(N)=O)ccc32)c2ccccc2)c1 | -0.11 | 0.69 | 1.98 | -0.09 | 0.65 | 0.45 | 0.07 | 0.48 | 0.08 | 0.86 | 0.28 | 1.3 | 0.57 | 0.43 | 0.19 | 0.87 | 0.75 | 1.55 | 1.2 | 0.67
